Assay results published in PubChem BioAssay (Tox21).
Values without a mark were called inactive. Results filed as inconclusive are left out. A call without a number means that no potency is given here. Activity calls are given as the source filed them. Unless noted, the call rests on the fitted dose curve; in most records, active means well fitted curve in the direction sought with a large enough effect in the repeat runs; inconclusive means weak or mixed curves; inactive means no such curve, though single readings can be large; an effect the other way counts as inactive or inconclusive.

Legend:
[1] = qHTS assay to identify small molecule antagonists of the estrogen related receptor (ERR) signaling pathway from Tox21 library - cell viability counter screen (AID 1224834); further: nearly all actives have a fitted effect of over 30% in size; further: potency means the concentration at half of the fitted maximal effect
Summary of the method: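 Seeded ERR cells were rested 6 h at 37 C/5% CO2 before compounds, positive and negative controls or DMSO were added. Incubation continued for 17.5 h, and viability was then quantified by CellTiter-Fluor fluorescence.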

[2] = biological target: Nuclear receptor subfamily 1 group I member 3 (Homo sapiens) (UniProt Q14994); test: qHTS assay to identify small molecule agonists of the constitutive androstane receptor (CAR) signaling pathway (AID 1224839); further: nearly all actives have a fitted effect of over 15% in size; further: potency means the concentration at half of the fitted maximal effect;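 on activation: HepG2 cells stably carrying human CAR and a CYP2B6 luciferase reporter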
Summary of the method: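 HepG2 cells stably expressing hCAR and a CYP2B6-2.2kb luciferase reporter were treated with compounds at 15 concentrations plus 0.75 uM PK11195 (final) for 24 h at 37 C; luminescence was read after ONE-Glo addition.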

[3] = qHTS assay to identify small molecule antagonists of the estrogen related receptor signaling pathway with the pleiotropic PPARgamma coactivator (PGC) from Tox21 10K library (AID 1224841; call rule not given here; further: actives are mostly falling curves and most rising ones were filed inactive; nearly all actives have a fitted effect of over 50% in size)
Summary of the method: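 Test chemicals dissolved in DMSO were applied to pre-incubated (6 h) PGC/ERR cells at 2,000 cells/well for an 18 h, 37 C treatment; reporter luminescence was then read using One-Glo.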

[4] = qHTS assay to identify small molecule agonists of the estrogen related receptor signaling pathway with the pleiotropic PPARgamma coactivator (PGC) from Tox21 10K library (AID 1224842); further: nearly all actives have a fitted effect of over 15% in size
Summary of the method: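 PGC/ERR reporter cells (NTP line) were seeded 2,000 per well, rested 6 h at 37 C/5% CO2, then pin-dosed with compounds in DMSO for 18 h at 37 C; luciferase read by One-Glo luminescence after 30 min at room temperature.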

[5] = qHTS assay to identify small molecule agonists of the hypoxia (HIF-1) signaling pathway - cell viability counter screen (AID 1224844; calls by dose curve; further: nearly all actives have a fitted effect of over 50% in size; further: potency means the concentration at half of the fitted maximal effect)
Summary of the method: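 HRE-bla ME-180; 0.5% dFBS; cpd 17 h, 37C, 5% CO2; CellTiter-Glo lum., 30 min RT, post-FRET read, same wells.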

[6] = qHTS assay to identify small molecule agonists of H2AX (AID 1224845; active means well fitted activation curve with a large enough effect in the signal ratio in the repeat runs, not every such curve was filed as active; the % refers to the signal ratio; further: potency means the concentration at half of the fitted maximal effect)
Summary of the method: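 Wild-type CHO-K1 cells plated overnight, then exposed 3 hr at 37C to compounds at 15 concentrations (0.76% DMSO). Lysed, then HTRF anti-pH2AX(S139)-cryptate/anti-H2AX-d2 detection after 24 hr at room temperature; emissions 665 and 620 nm.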

[7] = qHTS assay to identify small molecule antagonists of the estrogen related receptor (ERR) signaling pathway from Tox21 library (AID 1224848); further: nearly all actives have a fitted effect of over 50% in size; further: potency means the concentration at half of the fitted maximal effect
Summary of the method: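 Tox21 10K compounds in DMSO tested for ERR pathway antagonism in NTP's ERR cell line; 18 h, 37 C exposure; ONE-Glo luminescence.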

[8] = qHTS assay to identify small molecule agonists of the estrogen related receptor (ERR) signaling pathway from Tox21 library (AID 1224849; calls by dose curve; further: nearly all actives have a fitted effect of over 15% in size); settings: ERR reporter cell line, ONE-Glo luciferase, 18 h; at 92.4 µM (top of the series) unless noted
Summary of the method: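 Tox21 compounds tested for ERR agonism in an NTP reporter cell line: 18 h treatment at 37 C, then ONE-Glo luminescence.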

[9] = qHTS RealTime-Glo MT Cell Viability Assay in HepG2 cells - 24 hour (AID 1224867); further: nearly all actives have a fitted effect of over 50% in size; further: potency means the concentration at half of the fitted maximal effect
Summary of the method: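 Luminescence read-out: viable HepG2 cells reduce a prosubstrate to a NanoLuc substrate, giving a signal proportional to live cell number. Reads taken at 0, 8, 16, 24, 32 and 40 h of compound exposure at 37 C.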

[10] = qHTS RealTime-Glo MT Cell Viability Assay in HEK293 cells - 32 hour (AID 1224868); further: nearly all actives have a fitted effect of over 50% in size; further: potency means the concentration at half of the fitted maximal effect; on activity change, negative = cytotoxic: top concentration of the series differs between compounds
Summary of the method: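 Nonlytic real-time viability readout: viable cells convert prosubstrate to NanoLuc substrate, giving luminescence proportional to live cell number. HEK293, 600 cells/well, compound added after 5 h, continuous culture at 37 C.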

[11] = A CellTox Green Cytotoxicity Assay to monitor cytotoxicity in HEK293 cells - 0 hour (AID 1224869); further: nearly all actives have a fitted effect of over 50% in size
Summary of the method: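 Tox21 screen in HEK293: membrane-impermeant cyanine dye fluoresces on binding dead-cell DNA; compound pinned 5 h post-seeding, plates held at 37 C, signal read repeatedly through 40 h.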

[12] = qHTS RealTime-Glo MT Cell Viability Assay in HepG2 cells - 40 hour (AID 1224870); further: nearly all actives have a fitted effect of over 50% in size; further: potency means the concentration at half of the fitted maximal effect
Summary of the method: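 HepG2 cells mixed with RealTime-Glo MT reagents (NanoLuc plus cell-permeant prosubstrate) were seeded at 600 cells/well, incubated 5 h at 37 C/5% CO2, then pinned with compounds in DMSO; nonlytic luminescence tracked viability during 40 h treatment.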

[13] = qHTS assay to identify small molecule antagonists of the estrogen related receptor signaling pathway with the pleiotropic PPARgamma coactivator (PGC) from Tox21 10K library - cell viability counter screen (AID 1224840; active means well fitted cell-killing curve with a large enough effect in the repeat runs, not every such curve was filed as active; further: nearly all actives have a fitted effect of over 40% in size; further: potency means the concentration at half of the fitted maximal effect)
Summary of the method: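 Seeded PGC/ERR cells (2,000/well, 6 h, 37 C/5% CO2) get compound by pin tool; 17.5 h incubation at 37 C; CellTiter-Fluor added, 30 min, fluorescence measured.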

[14] = qHTS assay to identify small molecule agonists of H2AX - cell viability counter screen (AID 1224847; calls by dose curve; further: nearly all actives have a fitted effect of over 30% in size; further: potency means the concentration at half of the fitted maximal effect; on activity change, negative = cytotoxicity: top concentration of the series differs between compounds)
Summary of the method: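 Wild-type CHO-K1 cells (10% FBS medium) were plated overnight at 37C, exposed to compounds at 15 concentrations for 3 hr at 37C (0.76% DMSO final), and viability was read as CellTiter-Glo luminescence after 30 min at room temperature.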

[15] = qHTS assay to identify small molecule agonists of the constitutive androstane receptor (CAR) signaling pathway - cell viability counter screen (AID 1224836); further: nearly all actives have a fitted effect of over 45% in size; further: potency means the concentration at half of the fitted maximal effect
Summary of the method: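 HepG2 cells stably carrying hCAR and a CYP2B6-2.2kb reporter were plated 4 h, then given compounds at 15 concentrations plus PK11195 (final 0.75 uM). After 23 h at 37 C, viability was read by CellTiter-Fluor fluorescence.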

[16] = qHTS assay to identify small molecule antagonists of the constitutive androstane receptor (CAR) signaling pathway - cell viability counter screen (AID 1224837); further: nearly all actives have a fitted effect of over 45% in size; further: potency means the concentration at half of the fitted maximal effect
Summary of the method: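 To flag cytotoxic false antagonists, HepG2 hCAR/CYP2B6-2.2kb cells were treated 23 hr with 15-concentration compound series and 50 nM CITCO at 37 C/5% CO2; CellTiter-Fluor fluorescence was the measured end point.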

[17] = qHTS assay to identify small molecule agonists of the hypoxia (HIF-1) signaling pathway (AID 1224846; active means well fitted activation curve with a large enough effect in the signal ratio in the repeat runs, not every such curve was filed as active; the % refers to the signal ratio)
Summary of the method: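 Reporter induction in HRE-bla ME-180 cells is taken as agonism: cells sit 5 hrs after plating, receive compounds or DMSO only, incubate 17 hrs at 37C under 5% CO2, and are loaded with CCF4-AM for beta-lactamase FRET measurement.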

[18] = biological target: Nuclear receptor subfamily 1 group I member 3 (Homo sapiens) (UniProt Q14994); test: qHTS assay to identify small molecule antagonists of the constitutive androstane receptor (CAR) signaling pathway (AID 1224838); further: nearly all actives have a fitted effect of over 40% in size
Summary of the method: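 Human hepatoma HepG2 cells expressing hCAR and a CYP2B6 promoter (2.2 kb) luciferase construct; compound titration (15 points) with 50 nM CITCO final, 24 h at 37 C/5% CO2; luminescence via ONE-Glo after 30 min at room temperature.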

Sequence of Nuclear receptor subfamily 1 group I member 3 (Homo sapiens) (Q14994 whole entry, looked up): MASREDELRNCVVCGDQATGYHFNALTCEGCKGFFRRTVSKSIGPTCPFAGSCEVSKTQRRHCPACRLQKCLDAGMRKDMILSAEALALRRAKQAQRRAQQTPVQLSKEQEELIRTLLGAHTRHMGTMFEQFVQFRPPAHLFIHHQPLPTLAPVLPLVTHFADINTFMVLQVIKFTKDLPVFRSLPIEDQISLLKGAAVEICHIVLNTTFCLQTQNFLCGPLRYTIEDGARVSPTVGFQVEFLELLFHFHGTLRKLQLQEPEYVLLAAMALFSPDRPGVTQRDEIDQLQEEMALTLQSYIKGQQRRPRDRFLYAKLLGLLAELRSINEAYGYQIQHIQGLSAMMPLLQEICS

## N#Cc1c2ccccc2cc2ccccc12
[1]
  Potency: inactive
[2]
  Potency: inactive
[3]
  Potency: inactive
[4]
  Potency: inactive
[5]
  Potency: inactive
[6]
  Potency: inactive
[7]
  Potency: inactive
[8]
  activity change, positive = activation: 3.94%
[9]
  Potency: inactive
[10]
  Potency: inactive
[11]
  Potency: inactive
[12]
  Potency: inactive

## O=S(=O)(NS(=O)(=O)C(F)(F)F)C(F)(F)F
[1]
  Potency: 43100 nM (active)
[13]
  Potency: inactive
[6]
  Potency: inactive
[14]
  Potency: 56500 nM (active)
[9]
  Potency: inactive
[11]
  Potency: inactive
[12]
  Potency: inactive

## C1=CCC=C1
[1]
  Potency: inactive
[15]
  Potency: inactive
[13]
  Potency: inactive
[5]
  Potency: inactive
[14]
  Potency: inactive
[11]
  Potency: inactive
[12]
  Potency: inactive

## CCN(CC)Cc1nccn1-c1ccc([N+](=O)[O-])cc1C(=O)c1ccccc1Cl
[1]
  Potency: inactive
[16]
  Potency: 26600 nM (active)
[13]
  Potency: inactive
[3]
  Potency: inactive
[4]
  Potency: inactive
[5]
  Potency: inactive
[6]
  Potency: inactive
[17]
  Potency: inactive
[14]
  Potency: inactive
[7]
  Potency: inactive
[8]
  activity change, positive = activation: -10.7% [at 42.5 µM]
[10]
  Potency: inactive
[11]
  Potency: inactive
[12]
  Potency: inactive

## CCC[CH2][Sn]([CH2]CCC)([CH2]CCC)[O][Sn]([CH2]CCC)([CH2]CCC)[CH2]CCC
[1]
  Potency: 1060 nM (active)
[15]
  Potency: 752 nM (active)
[13]
  Potency: 533 nM (active)
[3]
  activity, negative = inhibition: 332% [at 8.39 µM]
[5]
  Potency: 479 nM (active)
[6]
  Potency: 278 nM (active)
[14]
  Potency: 278 nM (active)
[7]
  Potency: 377 nM (active)
[8]
  activity change, positive = activation: -60.2% [at 8.39 µM]
[9]
  Potency: 603 nM (active)
[10]
  Potency: 170 nM (active)
[11]
  cytotoxicity: 2.58% [at 6.97 µM]
[12]
  Potency: 537 nM (active)

## CC(=O)[O-].CC(=O)[O-].CC(=O)[O-].[Sb+3]
[1]
  viability change, negative = cytotoxic: 0.176% [at 3.27 µM]
[15]
  viability change, negative = cytotoxic: -15.6% [at 3.27 µM]
[16]
  activity change, negative = cytotoxicity: -10.2% [at 3.26 µM]
[13]
  viability change, negative = cytotoxic: 3.7% [at 3.27 µM]
[5]
  activity change, negative = cytotoxicity: -10.5% [at 2.72 µM]
[6]
  activation (H2AX phosphorylation): 1.32% [at 5.45 µM]
[17]
  activation: -0.789% [at 2.67 µM]
[14]
  activity change, negative = cytotoxicity: -1.46% [at 5.43 µM]
[10]
  activity change, negative = cytotoxic: 7.03% [at 2.72 µM]
[11]
  cytotoxicity: -0.412% [at 2.72 µM]

## Cc1cccc(Cc2cnc[nH]2)c1C
[1]
  Potency: inactive
[18]
  Potency: inactive
[2]
  Potency: inactive
[13]
  Potency: inactive
[5]
  Potency: inactive
[14]
  Potency: inactive
[9]
  Potency: inactive
[10]
  Potency: inactive
[11]
  Potency: inactive
[12]
  Potency: inactive

## CO/N=C(\C(=O)OC)c1ccccc1CO/N=C(\C)c1cccc(C(F)(F)F)c1
[1]
  Potency: inactive
[16]
  Potency: inactive
[18]
  Potency: inactive
[2]
  Potency: 8630 nM (active)
[13]
  Potency: inactive
[6]
  Potency: inactive
[14]
  Potency: 2010 nM (active)
[9]
  Potency: inactive
[10]
  Potency: 12300 nM (active)
[11]
  Potency: inactive
[12]
  Potency: inactive

## CO/N=C(/C1=NOCCO1)c1ccccc1Oc1ncnc(Oc2ccccc2Cl)c1F
[1]
  Potency: 27300 nM (active)
[18]
  Potency: inactive
[6]
  Potency: inactive
[17]
  Potency: inactive
[14]
  Potency: 12700 nM (active)
[11]
  Potency: inactive

## COc1ccc2c3c1O[C@H]1[C@H](O)CC[C@H]4[C@@H](C2)N(C)CC[C@@]341
[1]
  Potency: inactive
[16]
  Potency: inactive
[18]
  Potency: inactive
[2]
  Potency: inactive
[13]
  Potency: inactive
[5]
  Potency: inactive
[6]
  Potency: inactive
[17]
  Potency: inactive
[14]
  Potency: inactive
[9]
  Potency: inactive
[10]
  Potency: inactive
[11]
  Potency: inactive
[12]
  Potency: inactive
